{"source": "the supplement of paper PMC8728848", "binders": {"B1": {"name": "MtEccB1 (Mycobacterium tuberculosis H37Rv), O69734 (protein)", "chain": "MGLRLTTKVQVSGWRFLLRRLEHAIVRRDTRMFDDPLQFYSRSIALGIVVAVLILAGAALLAYFKPQGKLGGTSLFTDRATNQLYVLLSGQLHPVYNLTSARLVLGNPANPATVKSSELSKLPMGQTVGIPGAPYATPVSAGSTSIWTLCDTVARADSTSPVVQTAVIAMPLEIDASIDPLQSHEAVLVSYQGETWIVTTKGRHAIDLTDRALTSSMGIPVTARPTPISEGMFNALPDMGPWQLPPIPAAGAPNSLGLPDDLVIGSVFQIHTDKGPQYYVVLPDGIAQVNATTAAALRATQAHGLVAPPAMVPSLVVRIAERVYPSPLPDEPLKIVSRPQDPALCWSWQRSAGDQSPQSTVLSGRHLPISPSAMNMGIKQIHGTATVYLDGGKFVALQSPDPRYTESMYYIDPQGVRYGVPNAETAKSLGLSSPQNAPWEIVRLLVDGPVLSKDAALLEHDTLPADPSPRKVPAGASGAP"}}, "assay_in_all_cases": "glycan array binding signal (z-score within array); higher = stronger binding", "conditions_in_all_cases": "glycan notation: IUPAC condensed, linker removed", "key": {"[1]": {"target": "Gal(b1-6)Gal", "method_in_brief": "(§1)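 Arrays were curated from the Consortium for Functional Glycomics database, 3228 in total, and kept only where the protein sequence was available. Binding is expressed as a within-array Z-score. This score was averaged across arrays of the same protein sequence at different concentrations or buffers and across linkers, and negative values can be read as non-binding.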"}, "[2]": {"target": "Gal3S6S(b1-4)GlcNAc", "method_in_brief": "as §1"}, "[3]": {"target": "Gal3S6S(b1-4)GlcNAc6S", "method_in_brief": "as §1"}, "[4]": {"target": "Gal4S6S(b1-4)GlcNAc", "method_in_brief": "as §1"}, "[5]": {"target": "Gal6S(b1-4)Glc", "method_in_brief": "as §1"}, "[6]": {"target": "GlcA3S(b1-3)Gal(b1-4)GlcNAc(b1-2)Man", "method_in_brief": "as §1"}, "[7]": {"target": "GlcNAc(a1-4)Gal(b1-4)GlcNAc(b1-3)Gal(b1-4)GlcNAc", "method_in_brief": "as §1"}, "[8]": {"target": "GlcNAc(b1-2)[GlcNAc(b1-4)]Man(a1-3)[GlcNAc(b1-2)Man(a1-6)]Man(b1-4)GlcNAc(b1-4)GlcNAc", "method_in_brief": "as §1"}, "[9]": {"target": "GlcNAc(b1-3)Gal(b1-4)GlcNAc(b1-3)Gal(b1-4)GlcNAc(b1-3)Gal(b1-4)GlcNAc(b1-3)Gal(b1-4)GlcNAc(b1-2)[GlcNAc(b1-3)Gal(b1-4)GlcNAc(b1-3)Gal(b1-4)GlcNAc(b1-3)Gal(b1-4)GlcNAc(b1-3)Gal(b1-4)GlcNAc(b1-6)]Man(a1-6)[GlcNAc(b1-3)Gal(b1-4)GlcNAc(b1-3)Gal(b1-4)GlcNAc(b1-3)Gal(b1-4)GlcNAc(b1-3)Gal(b1-4)GlcNAc(b1-2)Man(a1-3)]Man(b1-4)GlcNAc(b1-4)[Fuc(a1-6)]GlcNAc", "method_in_brief": "as §1"}, "[10]": {"target": "GlcNAc(b1-3)[GlcNAc(b1-6)]Gal(b1-4)GlcNAc", "method_in_brief": "as §1"}, "[11]": {"target": "Man(a1-2)Man(a1-2)Man(a1-3)Man", "method_in_brief": "as §1"}, "[12]": {"target": "Man(a1-3)[Man(a1-6)]Man(b1-4)GlcNAc(b1-4)[Fuc(a1-6)]GlcNAc", "method_in_brief": "as §1"}, "[13]": {"target": "Neu5Ac(a2-3)Gal(b1-3)GalNAc(b1-4)[Neu5Ac(a2-3)]Gal(b1-4)Glc", "method_in_brief": "as §1"}, "[14]": {"target": "Neu5Ac(a2-3)Gal(b1-3)GlcNAc(b1-6)GalNAc", "method_in_brief": "as §1"}, "[15]": {"target": "Neu5Ac(a2-3)Gal(b1-3)[Fuc(a1-4)]GlcNAc(b1-3)Gal(b1-4)[Fuc(a1-3)]GlcNAc", "method_in_brief": "as §1"}, "[16]": {"target": "Neu5Ac(a2-3)Gal(b1-3)]Neu5Ac(a2-3)Gal(b1-4)]GlcNAc", "method_in_brief": "as §1"}, "[17]": {"target": "Neu5Ac(a2-3)Gal(b1-4)GlcNAc(b1-2)Man(a1-3)[GlcNAc(b1-4)][Neu5Ac(a2-3)Gal(b1-4)GlcNAc(b1-2)Man(a1-6)]Man(b1-4)GlcNAc(b1-4)GlcNAc", "method_in_brief": "as §1"}, "[18]": {"target": "Neu5Ac(a2-3)Gal(b1-4)GlcNAc(b1-2)Man(a1-3)[Neu5Ac(a2-3)Gal(b1-4)GlcNAc(b1-2)Man(a1-6)]Man(b1-4)GlcNAc(b1-4)GlcNAc", "method_in_brief": "as §1"}, "[19]": {"target": "Neu5Ac(a2-3)Gal(b1-4)GlcNAc(b1-3)Gal(b1-4)GlcNAc(b1-3)Gal(b1-4)GlcNAc(b1-2)Man(a1-3)[Neu5Ac(a2-3)Gal(b1-4)GlcNAc(b1-3)Gal(b1-4)GlcNAc(b1-3)Gal(b1-4)GlcNAc(b1-2)Man(a1-6)]GalNAc", "method_in_brief": "as §1"}, "[20]": {"target": "Neu5Ac(a2-3)Gal(b1-4)GlcNAc6S", "method_in_brief": "as §1"}, "[21]": {"target": "Neu5Ac(a2-3)Gal(b1-4)[Fuc(a1-3)]GlcNAc(b1-3)GalNAc", "method_in_brief": "as §1"}, "[22]": {"target": "Neu5Ac(a2-6)Gal(b1-4)GlcNAc(b1-2)Man(a1-6)[Man(a1-3)]Man(b1-4)GlcNAc(b1-4)GlcNAc", "method_in_brief": "as §1"}, "[23]": {"target": "Neu5Ac(a2-6)Gal(b1-4)GlcNAc(b1-2)[Neu5Ac(a2-6)Gal(b1-4)GlcNAc(b1-6)]Man(a1-6)[Neu5Ac(a2-6)Gal(b1-4)GlcNAc(b1-2)Man(a1-3)][GlcNAc(b1-4)]Man(b1-4)GlcNAc(b1-4)GlcNAc", "method_in_brief": "as §1"}, "[24]": {"target": "Neu5Ac(a2-6)Gal(b1-4)GlcNAc(b1-3)Gal(b1-4)GlcNAc(b1-3)Gal(b1-4)GlcNAc(b1-2)Man(a1-3)[Neu5Ac(a2-6)Gal(b1-4)GlcNAc(b1-3)Gal(b1-4)GlcNAc(b1-3)Gal(b1-4)GlcNAc(b1-2)Man(a1-6)]GalNAc", "method_in_brief": "as §1"}, "[25]": {"target": "Neu5Ac(a2-6)GalNAc", "method_in_brief": "as §1"}, "[26]": {"target": "Neu5Ac(a2-8)Neu5Ac(a2-3)[GalNAc(b1-4)]Gal(b1-4)Glc", "method_in_brief": "as §1"}, "[27]": {"target": "Neu5Gc(a2-3)Gal(b1-4)GlcNAc", "method_in_brief": "as §1"}, "[28]": {"target": "Neu5Gc(a2-3)Gal(b1-4)[Fuc(a1-3)]GlcNAc", "method_in_brief": "as §1"}, "[29]": {"target": "Neu5Gc(b2-6)Gal(b1-4)GlcNAc", "method_in_brief": "as §1"}}, "note": "This excerpt belongs to a sample that is enriched for the strongest signals."}
{"binder": "B1", "values": [{"measurement": "glycan array binding signal (z-score)", "setting": "[1]", "value": -0.836}, {"measurement": "glycan array binding signal (z-score)", "setting": "[2]", "value": 0.192}, {"measurement": "glycan array binding signal (z-score)", "setting": "[3]", "value": 3.9}, {"measurement": "glycan array binding signal (z-score)", "setting": "[4]", "value": 3.03}, {"measurement": "glycan array binding signal (z-score)", "setting": "[5]", "value": 0.586}, {"measurement": "glycan array binding signal (z-score)", "setting": "[6]", "value": -1.14}, {"measurement": "glycan array binding signal (z-score)", "setting": "[7]", "value": 0.812}, {"measurement": "glycan array binding signal (z-score)", "setting": "[8]", "value": -0.488}, {"measurement": "glycan array binding signal (z-score)", "setting": "[9]", "value": 3.92}, {"measurement": "glycan array binding signal (z-score)", "setting": "[10]", "value": -0.11}, {"measurement": "glycan array binding signal (z-score)", "setting": "[11]", "value": -1.02}, {"measurement": "glycan array binding signal (z-score)", "setting": "[12]", "value": 0.339}, {"measurement": "glycan array binding signal (z-score)", "setting": "[13]", "value": 3.37}, {"measurement": "glycan array binding signal (z-score)", "setting": "[14]", "value": -0.342}, {"measurement": "glycan array binding signal (z-score)", "setting": "[15]", "value": 0.263}, {"measurement": "glycan array binding signal (z-score)", "setting": "[16]", "value": 0.038}, {"measurement": "glycan array binding signal (z-score)", "setting": "[17]", "value": 4.06}, {"measurement": "glycan array binding signal (z-score)", "setting": "[18]", "value": -1.57}, {"measurement": "glycan array binding signal (z-score)", "setting": "[19]", "value": 2.66}, {"measurement": "glycan array binding signal (z-score)", "setting": "[20]", "value": 1.54}, {"measurement": "glycan array binding signal (z-score)", "setting": "[21]", "value": 0.588}, {"measurement": "glycan array binding signal (z-score)", "setting": "[22]", "value": 0.711}, {"measurement": "glycan array binding signal (z-score)", "setting": "[23]", "value": -0.566}, {"measurement": "glycan array binding signal (z-score)", "setting": "[24]", "value": 2.47}, {"measurement": "glycan array binding signal (z-score)", "setting": "[25]", "value": -0.143}, {"measurement": "glycan array binding signal (z-score)", "setting": "[26]", "value": 0.156}, {"measurement": "glycan array binding signal (z-score)", "setting": "[27]", "value": -0.509}, {"measurement": "glycan array binding signal (z-score)", "setting": "[28]", "value": 0.844}, {"measurement": "glycan array binding signal (z-score)", "setting": "[29]", "value": -0.779}]}
